SNCA viab count – GF-AFC viability counterscreen for inhibitors of alpha-synuclein gene (SNCA) expression; Potency, µM (highest dose often 57.1 µM), without a hit: top-dose activity change, negative = cytotoxicity, hits mostly cytotoxic; AID 1671193, 2021; HEK-293-SNCA-luc viability, GF-AFC fluorescence, 24 h; 0.12% of 150,000 active;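 note: potency is the fitted concentration of half-maximal effect; 0% = DMSO-treated cells and -100% = medium-only wells without cells; nearly all actives have a fitted effect of over 30% in size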
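HEK-293-SNCA-luc cells (1500/well) plated 24 h, then exposed 24 h to a dilution series; GF-AFC added 30 min at 37C, fluorescence 405/540 nm; normalised to medium-only and DMSO wells, Hill fit.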
KDM5B inhibitor – Primary screen for KDM5B Histone Demethylases FDH-coupled qHTS. Lysine-specific demethylase 5B (Homo sapiens), Q9UGL1. KDM5B demethylase, FDH-coupled NADH fluorescence (FDH is formaldehyde dehydrogenase). Potency, µM (top dose mostly 57.7 µM), hits mostly inhibitors. 2.6% of 220,000 active; note: potency is the fitted concentration of half-maximal effect; 0% is about no effect; nearly all actives have a fitted effect of over 70% in size
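qHTS format, multiple compound concentrations. Buffer 50 mM HEPES pH 7.5/0.01% Tween-20; 200 nM KDM5BΔAP final; 10 min compound preincubation; substrate-mix levels 12.5 µM peptide, 25 µM α-KG, 0.25 mM NAD⁺; 30 min RT; ΔRFU.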
IP6K1 inhibitor – Primary qHTS assay for small molecule inhibitors of Inositol hexaphosphate kinase 1 (IP6K1). IP6K1 kinase, ADP-Glo luminescence, 2 h; hits give low values. activity change, % (series mostly up to about 58 µM). 0.81% of 140,000 active; in the data active = activity change below about -25%; note: % is set by controls: 0 for no effect and ±100 for the full control effect
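ADP-Glo luminescence measures ADP made by human IP6K1 during a 2 h RT reaction with ATP/IP6 (mix at 1.3 mM/130 uM); top library doses 57.5 and 19.1 uM final.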
SNCA expr inh – Primary qHTS assay for inhibitors of alpha-synuclein gene (SNCA) expression; Potency, µM (series often up to 57.2 µM), for the others: at the highest dose activity change, negative = inhibition, usual class: inhibitors; HEK-293 SNCA-luciferase knock-in, luminescence, 24 h; 0.17% of 140,000 active;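 note: potency is the fitted concentration of half-maximal effect; plate controls were DMSO cells for no effect and cell-free wells for full effect; nearly all actives have a fitted effect of over 45% in size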
* marks the source's active call; other numbers are inactive results; [ ] = remark or other dose. Only some compounds are listed: those with a hit (about 2.9% of all), similar ones and a draw of the others. Unless noted, calls come from the whole dose curve; as a rule, active = well fitted curve in the direction sought with a large enough effect; inconclusive = small, poorly fitted or top-dose-only effect, or another doubt; inactive = no such curve, though single readings can be large; an effect the other way counts as inactive or inconclusive.

What do the screens show for `CCCCN(CCCC)c1nc(-c2ccccc2)nc2ccccc12`?
SNCA viab count: 17%; KDM5B inhibitor: inconclusive; IP6K1 inhibitor: -12; SNCA expr inh: 17%

How did O=C(Nc1ccc(Cl)cc1)c1ccc2c(c1)n(Cc1ccccc1)c(=O)c1ccnn12 do in these assays?
SNCA viab count: -14%; KDM5B inhibitor: 20µM*; IP6K1 inhibitor: -6; SNCA expr inh: 120%

What do the screens show for `CN(C)c1ccc(CN2C[C@@H](CN3CCCCC3)[C@@H](CO)C2)cn1`?
SNCA viab count: -4%; KDM5B inhibitor: 28µM*; IP6K1 inhibitor: 0; SNCA expr inh: 15%

What do the screens show for `Cc1ccc(CNC(=O)c2ccc3c(c2)n(Cc2ccccc2)c(=O)c2ccnn23)o1`?
SNCA viab count: 5%; KDM5B inhibitor: 32µM*; IP6K1 inhibitor: 11; SNCA expr inh: 21%

What do the screens show for `COc1ccc(OC)c(NC(=O)c2nc(S(=O)(=O)Cc3ccc(F)cc3)ncc2Cl)c1`?
SNCA viab count: inconclusive; KDM5B inhibitor: inconclusive; IP6K1 inhibitor: -10; SNCA expr inh: inconclusive

Results for Cc1nccn1-c1ccc(NC(=O)C2CCCN(c3ncccc3C#N)C2)cc1 (centres undefined) ?
SNCA viab count: -30%; KDM5B inhibitor: 28µM*; IP6K1 inhibitor: -8; SNCA expr inh: 1%

Results for O=C(c1cc(F)ccc1F)N1CCCC(c2nn[nH]n2)C1 (centres undefined) ?
SNCA viab count: 1%; KDM5B inhibitor: inactive; IP6K1 inhibitor: -11; SNCA expr inh: -8%

What do the screens show for `Cc1ccc(C(=O)NCc2nnc3cc(-c4nc(C(C)C)no4)ccn23)cc1`?
SNCA viab count: 5%; KDM5B inhibitor: 10µM*; IP6K1 inhibitor: 6; SNCA expr inh: 7%

Results for CCCOc1ccccc1C(=O)N1CCc2onc(-c3ccccc3)c2C1 ?
SNCA viab count: -14%; KDM5B inhibitor: inactive; IP6K1 inhibitor: 0; SNCA expr inh: 7%

Results for Cc1noc(-c2ccn3c(CNC(=O)COc4ccc(F)cc4)nnc3c2)n1 ?
SNCA viab count: -11%; KDM5B inhibitor: 13µM*; IP6K1 inhibitor: 4; SNCA expr inh: -5%

What do the screens show for `OC[C@H]1O[C@@H](n2cnc3c(=S)nc[nH]c32)[C@H](O)[C@@H]1O`?
SNCA viab count: -17%[23.9 µM]; IP6K1 inhibitor: -13; SNCA expr inh: -18%[25.6 µM]

What do the screens show for `COc1ccc(Nc2ccc3c(n2)CN(Cc2ccccc2F)C(=O)CO3)cc1`?
SNCA viab count: inconclusive; KDM5B inhibitor: 35µM*; IP6K1 inhibitor: -25; SNCA expr inh: 14%[87.6 µM]

Results for CC(C)NC(=O)c1cc(Br)cn2ccnc12 ?
SNCA viab count: 3%[87.6 µM]; KDM5B inhibitor: 40µM*; IP6K1 inhibitor: 11; SNCA expr inh: 10%[87.6 µM]

Results for Cc1ccc(CNC(=O)Nn2cnc3ccccc32)cc1 ?
KDM5B inhibitor: inactive

Results for CC(C)(C)CC(=O)N1CCN2C(=O)c3cc(-c4ccc5c(c4)OCO5)ccc3NC(=O)[C@H]2C1 ?
SNCA viab count: 6%; KDM5B inhibitor: inconclusive; IP6K1 inhibitor: 6; SNCA expr inh: inconclusive

What do the screens show for `COc1ccc(-c2cc(C(=O)NC3CCNCC3)c3c(C)nn(-c4ccccc4)c3n2)cc1`?
SNCA viab count: inconclusive; KDM5B inhibitor: 79µM*; IP6K1 inhibitor: 1; SNCA expr inh: inconclusive

How did O=C(CCc1ncc(-c2ccc(Cl)cc2)o1)N1CCCC(O)C1 (centres undefined) do in these assays?
KDM5B inhibitor: inactive

How did CN(C)c1ccc(C(=O)N[C@H]2CO[C@H]3[C@@H]2OC[C@@H]3n2cc(CC3CCCCC3)nn2)cc1 do in these assays?
SNCA viab count: -4%; KDM5B inhibitor: inactive; IP6K1 inhibitor: -9; SNCA expr inh: 32%

What do the screens show for `COc1ccc(S(=O)(=O)N2CC[C@@H](CC(=O)O)[C@@H](CC3=NCCc4cc(OC)c(OC)cc43)C2)cc1`?
SNCA viab count: 17%; KDM5B inhibitor: inactive; IP6K1 inhibitor: -1; SNCA expr inh: 1%

Results for CNC(=O)c1ccc2cncn2c1 ?
SNCA viab count: -5%[87.6 µM]; KDM5B inhibitor: 32µM*; IP6K1 inhibitor: 2; SNCA expr inh: 1%[87.6 µM]

How did COc1cccc(N2C(=O)NC(=NC3CCCC3)C23CCCN(CC2CCCCC2)C3)c1 (centres undefined) do in these assays?
SNCA viab count: inconclusive; KDM5B inhibitor: inactive; IP6K1 inhibitor: -21; SNCA expr inh: inconclusive

Screens from PubChem BioAssay.
